# Measured values reported in PubChem BioAssay (EPA / NIEHS).
# Activity calls are given as the source filed them. Rule for the calls: active = hit-call score of the fitted dose curve at least 0.9, where 1 is the maximum; inactive = score below 0.9.
# Columns and labels:
# Details in all cases: mRNA level, 48 h; actives raise or lower the signal
# [1] = read-out: Heat shock 70 kDa protein 1 (HSPA1A), gene 3303; test: LTEA_HepaRG_HSPA1A: Life Technologies and Expression Analysis (LTEA) Assay for Heat shock 70 kDa protein 1 (HSPA1A) using HepaRG (AID 2283502)
# How it was run: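 Differentiated human HepaRG cells in serum-free induction medium were exposed in duplicate for 48 h to eight concentrations (top 100 uM, half-log steps, 0.5% DMSO). HSPA1A mRNA was quantified by qRT-PCR, normalized to ACTB, GAPDH and POLR2A, and fitted bidirectionally against DMSO.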
# [2] = read-out: Hypoxia-inducible factor 1-alpha (Homo sapiens) (UniProt Q16665); test: LTEA_HepaRG_HIF1A: Life Technologies and Expression Analysis (LTEA) Assay for Hypoxia-inducible factor 1 (HIF1A) Trancription factor using HepaRG (AID 2283503)
# How it was run: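 HepaRG, 48 h exposure, 8-pt half-log series from 100 uM, 0.5% DMSO vehicle, duplicates. Readout: HIF1A transcript by qRT-PCR (Fluidigm array), housekeeping-normalised. Bidirectional curve fit vs DMSO baseline.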
# [3] = read-out: 3-Hydroxy-3-Methylglutaryl-CoA Synthase 2 (HMGCS2), HMGCS2 (gene 3158); test: LTEA_HepaRG_HMGCS2: Life Technologies and Expression Analysis (LTEA) Assay for 3-Hydroxy-3-Methylglutaryl-CoA Synthase 2 (HMGCS2) using HepaRG (AID 2283504)
# How it was run: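 Human HepaRG cells in serum-free induction medium were exposed in duplicate for 48 h to 8-point half-log series from 100 uM top in 0.5% DMSO. HMGCS2 mRNA measured by TaqMan qRT-PCR, normalised to ACTB, GAPDH, POLR2A; bidirectional fit versus DMSO.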
# HGF (gene 3082) = test: LTEA_HepaRG_HGF: Life Technologies and Expression Analysis (LTEA) Assay for Hepatocyte Growth Facto (HGF) using HepaRG (AID 2283505)
# How it was run: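 Differentiated HepaRG cells in serum-free induction medium exposed 48 h in duplicate, 8 half-log concentrations from 100 uM in 0.5% DMSO. HGF mRNA by qRT-PCR, normalised to ACTB, GAPDH, POLR2A; bidirectional fitting.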
# [4] = read-out: Insulin Like Growth Factor 1 (IGF1), IGF1 (gene 3479); test: LTEA_HepaRG_IGF1: Life Technologies and Expression Analysis (LTEA) Assay for Insulin Like Growth Factor 1 (IGF1) using HepaRG (AID 2283506)
# How it was run: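 Differentiated human HepaRG cells were dosed for 48 h in serum-free induction medium with 0.5% DMSO, eight half-log concentrations up to 100 uM, in duplicate. IGF1 mRNA was quantified by qRT-PCR normalized to ACTB, GAPDH, POLR2A; bidirectional fitting versus DMSO.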
# [5] = read-out: Intercellular Adhesion Molecule 1 (ICAM1), ICAM1 (gene 3383); test: LTEA_HepaRG_ICAM1: Life Technologies and Expression Analysis (LTEA) Assay for Intercellular Adhesion Molecule 1 (ICAM1) using HepaRG (AID 2283507)
# How it was run: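 Differentiated human HepaRG cells in serum-free induction medium exposed 48 h in duplicate to 8 half-log concentrations (top 100 uM, 0.5% DMSO). ICAM1 mRNA quantified by TaqMan qRT-PCR, normalized to ACTB, GAPDH and POLR2A; bidirectional fitting versus DMSO.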
# [6] = read-out: Insulin-like growth factor-binding protein 1 (IGFBP1), IGFBP1 (gene 3484); test: LTEA_HepaRG_IGFBP1: Life Technologies and Expression Analysis (LTEA) Assay for Insulin-like growth factor-binding protein 1 (IGFBP1) using HepaRG (AID 2283508)
# How it was run: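 HepaRG cells, plated 48 h then switched to serum-free induction medium, exposed in duplicate for 48 h to 8-point half-log series from 100 uM in 0.5% DMSO. mRNA measured by qRT-PCR, normalized to ACTB/GAPDH/POLR2A; bidirectional fit versus DMSO.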
# [7] = read-out: Interleukin 6 (IL6), IL6 (gene 3569); test: LTEA_HepaRG_IL6: Life Technologies and Expression Analysis (LTEA) Assay for Interleukin 6 (IL6) using HepaRG (AID 2283509)
# How it was run: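 HepaRG, ~100,000 cells/well, 48 h pre-culture; serum-free induction medium; cmpd 8-pt half-log from 100 uM, 0.5% DMSO, duplicate, 48 h. Lysis in RLT, TaqMan qRT-PCR; gain or loss vs DMSO.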
# [8] = read-out: Interleukin 6 Receptor (IL6R), IL6R (gene 3570); test: LTEA_HepaRG_IL6R: Life Technologies and Expression Analysis (LTEA) Assay for Interleukin 6 Receptor (IL6R) using HepaRG (AID 2283510)
# How it was run: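 Differentiated human HepaRG cells, plated 48 h then switched to serum-free induction medium, were dosed in duplicate for 48 h at eight half-log concentrations up to 100 uM in 0.5% DMSO. IL6R mRNA quantified by qRT-PCR, normalized to ACTB/GAPDH/POLR2A; bidirectional fit versus DMSO.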
# [9] = read-out: Potassium channel subfamily K member 1 (KCNK1), KCNK1 (gene 3775); test: LTEA_HepaRG_KCNK1: Life Technologies and Expression Analysis (LTEA) Assay for Potassium channel subfamily K member 1 (KCNK1) using HepaRG (AID 2283511)
# How it was run: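 Gain or loss of KCNK1 mRNA is the read-out, quantified by qRT-PCR against three housekeeping genes after 48 h chemical treatment of human HepaRG liver cells. Concentrations ran from 100 uM downward in half-log steps, vehicle 0.5% DMSO.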
# [10] = read-out: Keratin 19 (KRT19), KRT19 (gene 3880); test: LTEA_HepaRG_KRT19: Life Technologies and Expression Analysis (LTEA) Assay for Keratin 19 (KRT19) using HepaRG (AID 2283512)
# How it was run: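 Differentiated HepaRG cells in serum-free induction medium, exposed 48 h in duplicate to 8 half-log concentrations up to 100 uM in 0.5% DMSO. KRT19 mRNA by qRT-PCR, normalized to ACTB, GAPDH, POLR2A; bidirectional fit vs DMSO.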
# [11] = read-out: JUN Transcription Factor, JUN (gene 3725); test: LTEA_HepaRG_JUN: Life Technologies and Expression Analysis (LTEA) Assay for JUN Transcription Factor using HepaRG (AID 2283513)
# How it was run: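 Differentiated HepaRG cells were exposed to chemicals for 48 h in serum-free induction medium, 8 concentrations from 100 uM in half-log steps, 0.5% DMSO vehicle, in duplicate. JUN mRNA was quantified by TaqMan qRT-PCR, normalized to ACTB, GAPDH, POLR2A.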
# [12] = read-out: Lipase C (LIPC), LIPC (gene 3990); test: LTEA_HepaRG_LIPC: Life Technologies and Expression Analysis (LTEA) Assay for Lipase C (LIPC) using HepaRG (AID 2283514)
# How it was run: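 Read-out is LIPC transcript level by TaqMan qRT-PCR, normalized to three housekeeping genes, after 48 h chemical treatment of human HepaRG liver cells. Curves span eight concentrations topping at 100 uM; activity in either direction scored relative to 0.5% DMSO.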
# [13] = read-out: Lipoprotein lipase (LPL), LPL (gene 4023); test: LTEA_HepaRG_LPL: Life Technologies and Expression Analysis (LTEA) Assay for Lipoprotein lipase (LPL) using HepaRG (AID 2283515)
# How it was run: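 Read-out is LPL transcript level by qRT-PCR, normalized to three housekeeping genes and fitted bidirectionally against the DMSO control. Human HepaRG cells received chemicals for 48 h at up to 100 uM.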
# [14] = read-out: matrix metalloproteinase-10 (MMP10), MMP10 (gene 4319); test: LTEA_HepaRG_MMP10: Life Technologies and Expression Analysis (LTEA) Assay for matrix metalloproteinase-10 (MMP10) using HepaRG (AID 2283517)
# How it was run: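 Gain or loss of MMP10 mRNA is fitted relative to the 0.5% DMSO vehicle. The human hepatic line HepaRG receives a 48-hour serum-free exposure, in duplicate, with a maximum concentration of 100 uM.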
# MYC, MYC (gene 4609) = test: LTEA_HepaRG_MYC: Life Technologies and Expression Analysis (LTEA) Assay for MYC using HepaRG (AID 2283518)
# How it was run: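 Differentiated HepaRG cells exposed 48 h in serum-free induction medium to 8 concentrations (top 100 uM, half-log steps; 0.5% DMSO), duplicate. MYC mRNA measured by Fluidigm qRT-PCR, normalized to ACTB, GAPDH, POLR2A; bidirectional fit versus DMSO.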
# [15] = read-out: matrix metalloproteinase-3 (MMP3), MMP3 (gene 4314); test: LTEA_HepaRG_MMP3: Life Technologies and Expression Analysis (LTEA) Assay for matrix metalloproteinase-3 (MMP3) using HepaRG (AID 2283519)
# How it was run: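 HepaRG, human; 48 h dosing, 8 conc. (max 100 uM, half-log), duplicate, 0.5% DMSO. Readout: MMP3 transcript by Fluidigm TaqMan qRT-PCR, ACTB/GAPDH/POLR2A-normalised. Gain or loss fitted vs DMSO.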
# [16] = read-out: Paternally Expressed 10 (PEG10), PEG10 (gene 23089); test: LTEA_HepaRG_PEG10: Life Technologies and Expression Analysis (LTEA) Assay for Paternally Expressed 10 (PEG10) using HepaRG (AID 2283520)
# How it was run: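 Differentiated HepaRG cells, plated 48 h then switched to serum-free induction medium, were exposed in duplicate for 48 h to eight half-log concentrations topping at 100 uM in 0.5% DMSO. PEG10 mRNA was quantified by TaqMan qRT-PCR, normalised to ACTB, GAPDH and POLR2A.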
# [17] = read-out: Nuclear factor NF-kappa-B p105 subunit (Homo sapiens) (UniProt P19838); test: LTEA_HepaRG_NFKB1: Life Technologies and Expression Analysis (LTEA) Assay for Nuclear Factor Kappa B Subunit 1 (NFKB1) using HepaRG (AID 2283521)
# How it was run: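 HepaRG, 48 h exposure; 8-pt half-log series from 100 uM in 0.5% DMSO; duplicates. Readout: NFKB1 mRNA by qRT-PCR (Fluidigm arrays), housekeeping-normalized. Gain/loss fit vs DMSO baseline.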
# Hypoxia-inducible factor 1-alpha (Homo sapiens), sequence (Q16665 whole entry, looked up): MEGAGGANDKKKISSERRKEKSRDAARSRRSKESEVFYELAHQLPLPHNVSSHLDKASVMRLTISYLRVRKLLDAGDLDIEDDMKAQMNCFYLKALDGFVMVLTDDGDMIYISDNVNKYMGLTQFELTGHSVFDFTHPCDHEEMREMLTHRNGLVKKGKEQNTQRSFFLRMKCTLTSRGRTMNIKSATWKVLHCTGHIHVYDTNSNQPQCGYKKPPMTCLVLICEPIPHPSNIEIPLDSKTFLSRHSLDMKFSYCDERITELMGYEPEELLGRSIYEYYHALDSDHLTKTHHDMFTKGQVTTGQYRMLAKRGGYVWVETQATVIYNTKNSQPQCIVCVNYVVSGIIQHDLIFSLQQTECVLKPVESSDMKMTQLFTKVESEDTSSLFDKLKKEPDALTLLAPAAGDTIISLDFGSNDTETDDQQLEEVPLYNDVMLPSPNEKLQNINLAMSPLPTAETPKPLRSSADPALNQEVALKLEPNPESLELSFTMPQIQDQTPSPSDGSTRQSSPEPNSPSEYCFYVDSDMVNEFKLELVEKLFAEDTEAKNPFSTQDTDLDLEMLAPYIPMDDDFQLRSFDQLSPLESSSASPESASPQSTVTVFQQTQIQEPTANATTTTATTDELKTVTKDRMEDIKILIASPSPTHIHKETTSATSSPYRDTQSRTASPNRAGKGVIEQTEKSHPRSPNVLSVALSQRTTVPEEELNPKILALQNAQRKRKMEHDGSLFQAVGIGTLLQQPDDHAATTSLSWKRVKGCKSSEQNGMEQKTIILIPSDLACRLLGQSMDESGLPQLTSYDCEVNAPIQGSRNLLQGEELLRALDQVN
# Nuclear factor NF-kappa-B p105 subunit (Homo sapiens), sequence (P19838 whole entry, looked up): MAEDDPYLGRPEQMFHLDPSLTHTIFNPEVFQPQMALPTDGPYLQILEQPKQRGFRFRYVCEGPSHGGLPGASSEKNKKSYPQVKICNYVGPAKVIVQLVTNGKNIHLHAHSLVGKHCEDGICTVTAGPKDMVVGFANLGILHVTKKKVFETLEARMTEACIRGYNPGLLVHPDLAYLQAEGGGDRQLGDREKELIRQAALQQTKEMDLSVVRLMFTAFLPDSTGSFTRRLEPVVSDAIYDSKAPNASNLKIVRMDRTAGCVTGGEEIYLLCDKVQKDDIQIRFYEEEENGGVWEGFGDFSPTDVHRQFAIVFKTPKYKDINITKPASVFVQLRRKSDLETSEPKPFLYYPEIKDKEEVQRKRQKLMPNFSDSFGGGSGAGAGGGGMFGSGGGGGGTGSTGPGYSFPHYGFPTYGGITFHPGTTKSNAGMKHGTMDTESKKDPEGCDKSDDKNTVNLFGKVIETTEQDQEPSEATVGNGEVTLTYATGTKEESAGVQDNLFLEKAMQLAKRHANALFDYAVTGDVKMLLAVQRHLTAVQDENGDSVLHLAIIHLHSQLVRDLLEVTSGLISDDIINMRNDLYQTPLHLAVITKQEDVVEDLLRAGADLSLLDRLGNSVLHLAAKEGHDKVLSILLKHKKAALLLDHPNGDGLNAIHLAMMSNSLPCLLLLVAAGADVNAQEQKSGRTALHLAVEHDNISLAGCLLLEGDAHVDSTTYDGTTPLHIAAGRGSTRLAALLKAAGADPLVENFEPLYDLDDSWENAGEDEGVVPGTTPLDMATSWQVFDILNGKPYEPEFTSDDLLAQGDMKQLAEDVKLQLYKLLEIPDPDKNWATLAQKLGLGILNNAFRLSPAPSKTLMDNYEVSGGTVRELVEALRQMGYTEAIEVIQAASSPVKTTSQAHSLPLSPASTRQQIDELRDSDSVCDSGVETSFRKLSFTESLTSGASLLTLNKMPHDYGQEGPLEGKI
compound,measurement,setting,value
Cn1cc(-c2ccccc2)c(=O)c(-c2cccc(C(F)(F)F)c2)c1,AC50,[1],16.3 µM (active)
same,outcome,[2],inactive
same,outcome,[3],inactive
same,outcome,HGF (gene 3082),inactive
same,outcome,[4],inactive
same,outcome,[5],inactive
same,AC50,[6],50 µM (active)
same,outcome,[7],inactive
same,outcome,[8],inactive
same,outcome,[9],inactive
same,outcome,[10],inactive
same,outcome,[11],inactive
same,outcome,[12],inactive
same,outcome,[13],inactive
same,outcome,[14],inactive
same,outcome,"MYC, MYC (gene 4609)",inactive
same,outcome,[15],inactive
same,AC50,[16],23.5 µM (active)
same,outcome,[17],inactive
CCN(CC)N=O,outcome,[1],inactive
same,outcome,[2],inactive
same,outcome,[3],inactive
same,outcome,HGF (gene 3082),inactive
same,outcome,[4],inactive
same,outcome,[5],inactive
same,outcome,[6],inactive
same,outcome,[7],inactive
same,outcome,[8],inactive
same,outcome,[9],inactive
same,outcome,[10],inactive
same,outcome,[11],inactive
same,outcome,[12],inactive
same,outcome,[14],inactive
same,outcome,"MYC, MYC (gene 4609)",inactive
same,outcome,[15],inactive
same,outcome,[16],inactive
same,outcome,[17],inactive
Nc1ccc(Oc2ccc(N)cc2)cc1,outcome,[1],inactive
same,outcome,[2],inactive
same,outcome,[3],inactive
same,outcome,HGF (gene 3082),inactive
same,outcome,[4],inactive
same,outcome,[5],inactive
same,outcome,[6],inactive
same,outcome,[7],inactive
same,outcome,[8],inactive
same,outcome,[9],inactive
same,outcome,[10],inactive
same,outcome,[11],inactive
same,outcome,[12],inactive
same,outcome,[14],inactive
same,outcome,"MYC, MYC (gene 4609)",inactive
same,outcome,[15],inactive
same,outcome,[16],inactive
same,outcome,[17],inactive
